Source: PubChem BioAssay (NCI)
About 79,000 compounds went through this panel and 15% of them were active in at least one assay; those are over-represented in the sample as a whole. Activity calls are given as the source filed them. No stated cut-off is given here; in the data, active means growth inhibition above about 70%; inactive means the rest.

Assays:
[1] = NCI Yeast Anticancer Drug Screen. Data for the rad52 strain (AID 147);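 further: 0% = growth of vehicle-treated control cultures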; settings: S. cerevisiae rad52 mutant growth inhibition, active compounds read high
How it was run: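 Vehicle-treated cultures served as the reference for growth inhibition of compound-exposed yeast bearing a DNA repair mutation.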

[2] = NCI Yeast Anticancer Drug Screen. Data for the wt1 strain (AID 149);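 further: 0% = growth of vehicle-treated wt1 cultures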; settings: S. cerevisiae wt1 strain (SPY 50644) growth inhibition, active compounds read high
How it was run: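 wt1 strain grown with compound or vehicle; inhibition taken from the growth difference.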

[3] = NCI Yeast Anticancer Drug Screen. Data for the rad50EPP+ strain (AID 151);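 further: 0% = growth of vehicle-treated control cultures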; settings: S. cerevisiae rad50 mutant strain, active compounds read high
How it was run: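 In this screen, rad50EPP+ yeast were exposed to compounds. Growth inhibition was scored against vehicle-treated controls.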

[4] = NCI Yeast Anticancer Drug Screen. Data for the mgt1 strain (AID 153); settings: S. cerevisiae mgt1 mutant growth inhibition, active compounds read high
How it was run: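 mgt1 strain exposed; growth vs vehicle control recorded as inhibition.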

[5] = NCI Yeast Anticancer Drug Screen. Data for the rad50 strain (AID 155);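 further: 0% = growth of vehicle-only cultures of the same strain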; settings: S. cerevisiae rad50 strain growth inhibition, active compounds read high
How it was run: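 DNA repair mutant yeast, compound exposure, growth read-out; inhibition is taken relative to vehicle.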

[6] = NCI Yeast Anticancer Drug Screen. Data for the mec2-1 strain (AID 157); settings: S. cerevisiae mec2-1 strain, active compounds read high
How it was run: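 Vehicle-treated cultures served as reference for growth inhibition of compound-exposed mec2-1 yeast.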

[7] = NCI Yeast Anticancer Drug Screen. Data for the rad14 strain (AID 159);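 further: 0% = growth of vehicle-treated control cultures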; settings: S. cerevisiae rad14 strain growth inhibition, active compounds read high
How it was run: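 DNA repair-defective yeast, compound-exposed; % growth inhibition derived by comparison with vehicle-treated controls.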

[8] = NCI Yeast Anticancer Drug Screen. Data for the sgs1 mgt1 strain (AID 161);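 further: 0% = growth of cultures given vehicle only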; settings: S. cerevisiae sgs1 mgt1 strain, active compounds read high
How it was run: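 Mutant yeast exposed to compound; growth scored against vehicle-only wells.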

[9] = NCI Yeast Anticancer Drug Screen. Data for the CLN2oe strain (AID 163);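 further: 0% = growth of vehicle-only control cultures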; settings: S. cerevisiae CLN2oe strain, active compounds read high
How it was run: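 Inhibition relative to vehicle-treated yeast is reported. Cells: strain with genetic alteration in cell-cycle control, grown with compound.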

[10] = NCI Yeast Anticancer Drug Screen. Data for the cln2 rad14 strain (AID 165);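 further: 0% = growth equal to vehicle treated cultures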; settings: S. cerevisiae cln2 rad14 strain, active compounds read high
How it was run: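 Each compound was tested on cln2 rad14 yeast. Inhibition of growth was calculated against vehicle-exposed controls.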

[11] = NCI Yeast Anticancer Drug Screen. Data for the bub3 strain (AID 167); settings: S. cerevisiae bub3 mutant strain, active compounds read high
How it was run: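 In this screen, a yeast mutant lacking normal mitotic checkpoint function is challenged with compound. Relative growth versus vehicle gives the inhibition value.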

[12] = NCI Yeast Anticancer Drug Screen. Data for the wt2 strain (AID 169);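 further: 0% = growth of vehicle-treated yeast cultures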; settings: S. cerevisiae wt2 strain growth inhibition, active compounds read high
How it was run: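 Inhibition of yeast growth was determined after compound treatment, normalised to controls receiving only vehicle.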

[13] = NCI Yeast Anticancer Drug Screen. Data for the mlh1 strain (AID 171);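 further: 0% = growth of vehicle-treated control cultures of the same strain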; settings: S. cerevisiae mlh1 strain growth inhibition, active compounds read high
How it was run: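 Vehicle-normalised growth inhibition of a repair- or checkpoint-altered yeast strain following compound treatment.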

[14] = NCI Yeast Anticancer Drug Screen. Data for the sgs1 strain (AID 173);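 further: 0% = growth of vehicle-only control cultures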; settings: S. cerevisiae sgs1 mutant, active compounds read high
How it was run: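 Screen format: yeast with repair or checkpoint alterations, compound exposure, growth read relative to vehicle.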

[15] = NCI Yeast Anticancer Drug Screen. Data for the mlh1 rad18 strain (AID 175); settings: S. cerevisiae mlh1 rad18 strain growth inhibition, active compounds read high
How it was run: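 Vehicle-treated cultures served as the reference for growth inhibition in a yeast strain carrying DNA damage repair alterations exposed to each compound.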

[16] = NCI Yeast Anticancer Drug Screen. Data for the rad18 strain (AID 177); settings: S. cerevisiae rad18 mutant growth inhibition, active compounds read high
How it was run: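 Test articles were incubated with altered yeast defective in DNA damage repair. Results are given as inhibition of growth versus vehicle.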

[17] = at 5.0 µM (retest, dose inferred, filed as 0.5)
[18] = at 50.0 µM (retest, dose inferred, filed as 5.0)

Measured: growth inhibition

CC(C)OP(=O)(OC(C)C)C(=NCCO)NNc1ccc([N+](=O)[O-])cc1
inactive: [1]; at 1.2 µM 8% | [1]; at 3.7 µM 3% | [1]; at 11.0 µM 14% | [1]; at 33.0 µM 31% | [2]; at 1.2 µM -6% | [2]; at 3.7 µM 1% | [2]; at 11.0 µM 6% | [2]; at 33.0 µM 7% | [2]; at 100.0 µM 29% | [3]; at 1.2 µM -2% | [3]; at 3.7 µM 34% | [3]; at 11.0 µM 69% | [4]; at 1.2 µM -34% | [4]; at 3.7 µM -34% | [4]; at 11.0 µM -32% | [4]; at 33.0 µM 0% | [5]; at 1.2 µM -5% | [5]; at 3.7 µM -3% | [5]; [17] 8% | [5]; at 11.0 µM 24% | [5]; at 33.0 µM 59% | [5]; [18] 64% | [6]; at 1.2 µM -23% | [6]; at 3.7 µM -16% | [6]; [17] -2% | [6]; at 11.0 µM -19% | [6]; at 33.0 µM 20% | [6]; [18] 33% | [6]; at 50.0 µM 28.1% | [6]; at 100.0 µM 40% | [7]; at 1.2 µM -10% | [7]; at 3.7 µM 3% | [7]; at 11.0 µM 4% | [7]; at 33.0 µM 3% | [7]; at 100.0 µM 42% | [8]; [17] 1% | [8]; [18] 23% | [9]; at 1.2 µM -17% | [9]; at 3.7 µM 3% | [9]; at 11.0 µM 4% | [9]; at 33.0 µM 44% | [10]; [17] 25% | [10]; [18] 48% | [10]; at 50.0 µM 9.95% | [11]; at 1.2 µM -15% | [11]; at 3.7 µM 22% | [11]; [17] 22% | [11]; at 11.0 µM 49% | [11]; [18] 62% | [11]; at 50.0 µM 56.7% | [12]; at 1.2 µM 1% | [12]; at 3.7 µM -3% | [12]; at 11.0 µM 8% | [12]; at 33.0 µM 26% | [12]; at 100.0 µM 50% | [13]; at 1.2 µM -18% | [13]; at 3.7 µM -22% | [13]; at 11.0 µM 3% | [13]; at 33.0 µM 46% | [14]; at 1.2 µM 24% | [14]; at 3.7 µM 39% | [15]; [17] 48% | [16]; at 1.2 µM 20% | [16]; at 3.7 µM 0% | [16]; at 11.0 µM 13% | [16]; at 33.0 µM 54%
active: [1]; at 100.0 µM 79% | [3]; at 33.0 µM 93% | [3]; at 100.0 µM 94% | [4]; at 100.0 µM 74% | [5]; at 50.0 µM 86% | [5]; at 100.0 µM 91% | [8]; at 50.0 µM 85% | [9]; at 100.0 µM 90% | [11]; at 33.0 µM 94% | [11]; at 100.0 µM 95% | [13]; at 100.0 µM 87% | [14]; at 11.0 µM 71% | [14]; at 33.0 µM 95% | [14]; at 100.0 µM 95% | [15]; [18] 96% | [15]; at 50.0 µM 72.9% | [16]; at 100.0 µM 91%
